The term AC50 denotes the concentration giving half of the maximal activity seen.

Records with an inconclusive call do not appear. Activity calls are given as the source filed them. The calls were made as follows: active = hit-call score of the fitted dose curve at least 0.9, where 1 is the maximum; inconclusive = response in the unintended direction; inactive = score below 0.9.

Cellular tumor antigen p53 (Homo sapiens), sequence (P04637 whole entry, looked up, the tested form may be a part): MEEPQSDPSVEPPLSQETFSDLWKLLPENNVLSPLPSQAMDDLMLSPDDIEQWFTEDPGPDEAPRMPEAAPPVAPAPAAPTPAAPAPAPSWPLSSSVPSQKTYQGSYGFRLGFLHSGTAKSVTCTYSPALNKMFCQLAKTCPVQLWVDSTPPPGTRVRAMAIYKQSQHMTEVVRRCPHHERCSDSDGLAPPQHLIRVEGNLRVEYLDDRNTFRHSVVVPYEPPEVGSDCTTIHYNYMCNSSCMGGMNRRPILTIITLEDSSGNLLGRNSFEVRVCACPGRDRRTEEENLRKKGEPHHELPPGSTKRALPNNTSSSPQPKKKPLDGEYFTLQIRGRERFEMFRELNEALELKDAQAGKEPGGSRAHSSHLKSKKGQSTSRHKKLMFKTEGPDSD

The assay has as its target Cellular tumor antigen p53 (Homo sapiens) (UniProt P04637). The assay is described as follows: TOX21_p53_BLA_p5_ratio: Tox21 HCT-116 p53 Agonism Beta-lactamase Assay, Ratio, Phase 5 (AID 2283599). The text has this: TOX21_p53_BLA_p5 is a cell-based, single-readout assay that uses HCT116, a human intestinal cell line, […] in a 1536-well plate.TOX21_p53_BLA_p5_ratio is an assay readout measuring reporter gene via receptor activity and designed using inducible reporter (beta lactamase induction) detected with GAL4 b-lactamase reporter gene. The signal is derived from the ratio of cleaved (ch2) to uncleaved (ch1) reporter gene substrate used as the measure of target activity.Data from the assay component TOX21_p53_BLA_p5_ratio was analyzed into 1 assay endpoint. This assay endpoint, TOX21_p53_BLA_p5_ratio, was analyzed in the positive analysis fitting direction relative to DMSO as the negative control and baseline of activity. Using a type of inducible reporter, gain-of-signal activity can be used to understand changes in the reporter gene as they relate to the gene TP53. Furthermore, this assay endpoint can be referred to as a primary readout, because this assay has produced multiple assay endpoints and this ratio serves a reporter gene function to understand target activity. To generalize the intended target to other relatable targets, this assay endpoint is annotated to the DNA binding intended target family, where the subfamily is tumor suppressor.
Thawing Method: Place 14 mL of pre-warmed thaw medium into a 15 mL of conical tub. Remove the vial of cells to be thawed from liquid nitrogen and thaw rapidly by placing at 37C in a water bath with gentle agitation for 1-2 minutes. Decontaminate the vial by wiping with 70% ethanol before opening in a biological safety cabinet. Transfer the vial contents drop-wise into 14 mL of thaw medium in a sterile 15-mL conical tub. Centrifuge cells at 900 rpm for 4 minutes and resuspend in thaw medium. Transfer contents to the T75 tissue culture flask containing Thaw Medium and place flask in a humidified 37C/5% CO2 incubator. Switch to growth medium at first passage.Propagation Method: Aspirate medium, rinse once in DPBS, add 0.25% Trypsin/EDTA and swirl to coat the cell evenly. Add an equal volume of Growth Medium to inactivate Trypsin after 2-3 minutes incubation at 37C. Centrifuge cells at 900 rpm for 4 minutes and resuspend in growth medium. Cell should be passage or fed at least twice a week.Assay Protocol: Harvest cells from culture in growth medium and resuspend in assay medium. 2.2 Dispense 4000 cells/5 uL/well into 1536-well black/clear bottom plates using a Multidrop dispenser. After the cells were incubated at 37C for 5 hours, 23 nL of compounds dissolved in DMSO were transferred to the assay plate by a PinTool resulting in a 217-fold dilution. Incubate the plates for 16 hours at 37C, 5% CO2. Add 1 uL of 6X LiveBLAzer FRET B/G (CCF4-AM) Substrate Mixture to each well using a BioRAPTR dispenser and incubate the plates at room temperature for 2 hours. Measure fluorescence intensity at 460 and 530 nm emission and 405 nm excitation by an Envision detector. Data is expressed as the ratio of 460nm/530nm emissions. Add 4 uL of Cell-titer Glo to each well using BioRAPTR and incubate the plates at room temperature for 2 hours. Measure fluorescence intensity by a VewLux plate reader.
For `CCCn1cc[n+](C)c1C`, the outcome was inactive.
Still for that read-out and setting: with `O=C1OC(=O)c2cccc3cccc1c23` the entry was “inactive”.
On the same count and under the same terms, with `Cc1scc2c1N(C(=O)CN1CCN(C)CC1)c1ccccc1NC2=O` the entry was “inactive”; with `C[C@@](Cc1ccc(O)c(O)c1)(NN)C(=O)O`, “inactive”.
As for `CC(=O)c1ccc2ccc3ccccc3c2c1`, the AC50 was 80.9 µM (active).
For `CC(=O)Nc1ccc(OCC(O)CNC(C)C)cc1` (stereo not given), the result was inactive.
Still for that read-out and setting: to `CN(C)CC[C@@H](c1ccc(Cl)cc1)c1ccccn1` belongs “inactive”; to `CCCCCCCC/C=C\CCCCCCCC(=O)OCCOC(=O)CCCCCCC/C=C\CCCCCCCC`, “inactive”; to `C=CCCCCCC`, “inactive”.
For the compound `Cc1c(O)cc2c(c1C)O[C@](C)(CCC[C@H](C)CCC[C@H](C)CCCC(C)C)CC2`, the outcome was inactive.
As for `O=C(COCCOCCOCC(=O)Nc1c(I)cc(I)c(C(=O)O)c1I)Nc1c(I)cc(I)c(C(=O)O)c1I`, the result was inactive.
On the same count and under the same terms, with `Cc1cnc(C)c(C)n1` the entry was “inactive”; with `NCc1ccc(S(N)(=O)=O)cc1`, “inactive”.
On the same count and under the same terms, to `CC(C)(O)CCC(C)(C)O` belongs “inactive”; to `COc1ccc(Nc2ccc(OC)cc2)cc1`, “inactive”; to `CC(=O)CC(=O)Nc1ccc(S(=O)(=O)O)cc1`, “inactive”.
Same read-out and setting: to `CCOC(=O)C1=C[C@]2(CC)CCCN3CCc4c(n1c1ccccc41)[C@@H]32` belongs “inactive”; to `CC(C)S`, “inactive”; to `CC(=O)N[C@@H](CC(=O)N[C@@H](CCC(=O)O)C(=O)O)C(=O)O`, “inactive”.
Take `CCCOCC(C)OCC(C)O` (stereo not given): the outcome was inactive.
`COC(=O)C(C)(C)C`: the outcome was inactive.
Still for that read-out and setting: with `CCC=C1OC(=O)c2ccccc21` the entry was “inactive”; with `O=C(NCCc1c[nH]c2ccccc12)c1cccnc1`, “inactive”.
For `CC(C)(C)c1ccc(C=O)cc1`, the result was inactive.
Same read-out and setting: to `CN(C)CCN(Cc1ccccc1)c1ccccn1` belongs “inactive”.
With `CCOc1ccc2ccccc2c1C(=O)N[C@@H]1C(=O)N2[C@@H]1SC(C)(C)[C@@H]2C(=O)O`, the outcome was inactive.
On to `CO[C@@]1(NC(=O)C(C(=O)O)c2ccc(O)cc2)C(=O)N2C(C(=O)O)=C(CSc3nnnn3C)CO[C@@H]21` (stereo not given in full), for which the result was inactive.
As for `NC1CCN(c2nc3c(cc2F)c(=O)c(C(=O)O)cn3-c2ccc(F)cc2F)C1` (stereo not given), the result was inactive.
Still for that read-out and setting: to `Cc1cccc(C)c1N(CCCc1cccnc1)C(=O)C(C)N` (stereo not given) belongs “inactive”; to `NC(=O)c1ccccc1[N+](=O)[O-]`, “inactive”; to `CCCCCC(C)N` (stereo not given), “inactive”.
With `O=C(O)CCNC(=O)c1ccccc1`, the result was inactive.
Still for that read-out and setting: with `COc1ccc(CCC(=O)c2c(O)cc(O[C@@H]3O[C@H](CO)[C@@H](O)[C@H](O)[C@H]3O[C@@H]3O[C@@H](C)[C@H](O)[C@@H](O)[C@H]3O)cc2O)cc1O` the entry was “inactive”; with `C[C@H](O)C(=O)Nc1c(I)c(C(=O)NC(CO)CO)c(I)c(C(=O)NC(CO)CO)c1I`, “inactive”; with `O=C1CC[C@H](C(=O)N2CCCCC2)N1`, “inactive”.
As to `CCOC(=O)c1ccc(I)cc1`, the outcome was inactive.
The same measure, in the same setting: with `Nc1ccc(S(=O)(=O)Nc2ccccc2)cc1` the entry was “inactive”; with `CC(=NCc1ccccc1)c1ccccc1O`, “inactive”; with `Cc1ccc(N(CC2=NCCN2)c2cccc(O)c2)cc1`, “inactive”.
Same read-out and setting: with `CC(C)NC[C@@H](O)COc1cccc2ccccc12` the entry was “inactive”.

The values are drawn from PubChem BioAssay (EPA / NIEHS).
